Test results reported in ChEMBL document CHEMBL3433997, “St. Jude Leishmania screening dataset” (2016).

Assays:
Assay type in all cases: functional
[1] = target: Solute carrier family 2, facilitated glucose transporter member 1 (Homo sapiens) (UniProt P11166); assay: ST_JUDE_LEISH: Cytotoxicity at 2uM final concentration against transgenic Leishmania Mexicana promastigotes LmGLUT1 that are glucose transport deficient and complemented with the human glucose transporter GLUT1. Activity is measured by DNA content using SYBR green in vitro
Chain of Solute carrier family 2, facilitated glucose transporter member 1 (Homo sapiens) (P11166 whole entry): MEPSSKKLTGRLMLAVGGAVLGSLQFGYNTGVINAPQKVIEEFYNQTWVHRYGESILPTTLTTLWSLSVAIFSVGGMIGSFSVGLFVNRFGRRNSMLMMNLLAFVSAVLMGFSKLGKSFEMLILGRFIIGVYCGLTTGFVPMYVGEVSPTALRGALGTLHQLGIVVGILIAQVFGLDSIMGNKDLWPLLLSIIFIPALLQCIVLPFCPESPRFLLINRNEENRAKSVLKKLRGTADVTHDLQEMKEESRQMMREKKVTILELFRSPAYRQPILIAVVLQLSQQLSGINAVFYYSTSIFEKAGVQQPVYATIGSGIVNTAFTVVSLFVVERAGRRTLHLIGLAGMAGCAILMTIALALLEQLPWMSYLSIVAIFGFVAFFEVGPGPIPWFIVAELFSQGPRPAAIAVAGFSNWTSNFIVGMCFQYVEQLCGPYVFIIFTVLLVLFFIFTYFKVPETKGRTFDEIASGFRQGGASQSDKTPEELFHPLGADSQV

[2] = target: Hexose transporter 1 (Plasmodium falciparum) (UniProt O97467); assay: ST_JUDE_LEISH: Cytotoxicity at 2uM final concentration against transgenic Leishmania Mexicana promastigotes LmPfHT that are glucose transport deficient and complemented with the Plasmodium falciparum hexose transporter. Activity is measured by DNA content using SYBR green in vitro
[3] = target: Glucose transporter (Leishmania mexicana) (UniProt O61059); assay: ST_JUDE_LEISH: Cytotoxicity at 2uM final concentration against transgenic Leishmania Mexicana promastigotes LmGT2 that are glucose transport deficient and complemented with the L. Mexicana glucose transporter 2. Activity is measured by DNA content using SYBR green in vitro

SMILES | inhibition [1] [%] | inhibition [2] [%] | inhibition [3] [%]
CCOC(=O)c1cncc(/C=C/c2cc(C)cnc2N)c1 | 5.82 | 8.59 | 8.04
O=C(c1cccc(-c2noc(C(F)(F)F)n2)c1)N1CCN(c2nsc3ccccc23)CC1 | -0.16 | -1.92 | -1.66
OC1(Cc2ccccc2)CCN(Cc2cccc(-c3c[nH]c4nc(NC5CCCC5)ncc34)c2)CC1 | 9.83 | 8.36 | 6.99
Oc1c(C(Nc2nc3ccccc3s2)c2ccccc2)ccc2cccnc12 (centres undefined) | 2.66 | 3.92 | -1.54
CN(/N=C/c1ccc(Cl)cc1)c1nc(NCCc2ccc(O)cc2)nc(N2CCNCC2)n1 | 7.69 | 6.81 | 6.34
CN1CCC(NCc2ccc(-c3cnc(NCc4ccccc4)nc3)cc2)CC1 | 1.18 | 4.31 | 2.57
O=C(Nc1cccc(Cl)c1)N(CCCn1ccnc1)Cc1csc(-c2ccc(CNCc3ccccc3)cc2)n1 | 5.54 | 3.76 | 4.27
Cc1nnc2c(NC(=O)NC3CCCC3)cc3ccc(-c4cccc(CN5CCN(C)CC5)c4)cc3n12 | 6.21 | 6.49 | 5.53
COc1cc2ncnc(Nc3ccc(OCc4ccccc4)c(OCc4ccccc4)c3)c2cc1OC | 4.65 | 5.44 | 2.69
CCOc1cc2ncnc(Nc3ccc(OCc4ccccc4F)c(Cl)c3)c2cc1OCC | -0.1 | 2.22 | 0.76
Cn1nc(-c2ccc(CNC3CCc4ccccc43)cc2)c2cnc(NCCN3CCCC3)nc21 (centres undefined) | 2.93 | 3.09 | 0.03
CCCOC(=O)C1=C(C)NC2=C(C(=O)CC(c3ccc(OC)c(OC)c3)C2)C1c1cccc(O)c1 (centres undefined) | 8.78 | 9.73 | 8.46
CC1(C)NC(N)=NC(=N)N1OCCCNC(=O)c1ccc([N+](=O)[O-])cc1 | 4.23 | 3.33 | 3.92
O=C(Cn1c(CCc2cccc(F)c2F)cc(=O)c2cccnc21)N(CCCn1ccnc1)Cc1ccc(-c2ccc(C(F)(F)F)cc2)cc1 | 2.11 | 1.17 | 0.71
Cc1ccc(Nc2ccnc(Nc3ccc(F)c(Cl)c3)n2)cc1O | 6.74 | 10.4 | 2.04
CN(C)CCOc1cc(NC(=O)Nc2ccc(-c3ccncc3)c(C(F)(F)F)c2)ccc1Cl | 9.9 | 9.02 | 9.08
CN1CCN(c2ccnc3ccc(NC(=O)Nc4cccc5c(C#N)cccc45)cc23)CC1 | 2.25 | 2.35 | 2.75

SMILES | inhibition [1] [%] | inhibition [2] [%] | inhibition [3] [%]
N=C(N)NCCCCN(Cc1ccccc1)c1ccccc1 | 3.52 | 3.53 | 3.86
CC1CN(c2ccc(NC(=O)c3cccs3)cc2)CCN1Cc1cccc(F)c1 (centres undefined) | -0.49 | -0.85 | 3.41
Cc1cc(C)n(Cc2ccc(C(=O)NCC3CCCCC3)cc2)n1 | 4.03 | 2.07 | 2.61
NC(=O)C1CCN(Cc2cccc(-c3ccc(-c4nc5cc(C(F)(F)F)ccc5[nH]4)cc3)c2)CC1 | -1.36 | -1.5 | -2.94
O=C(NCc1cccc(C(F)(F)F)c1)c1ccc(-c2nc3cc(F)c(F)cc3[nH]2)cc1 | 1.11 | -2.13 | 4.61
Cc1cc(NC(=O)NCCN2CCC(NS(=O)(=O)c3ccc(Br)cc3)C2)c2ccccc2n1 (centres undefined) | 4.43 | 3.86 | 3.49
CCCCN1CCN(c2cc(NS(=O)(=O)c3ccc(C(=O)Nc4ccc(C(F)(F)F)cc4)cc3)ccc2OC)CC1 | 3.79 | 5.5 | 0.69
Ic1cc(Nc2ncnc3ccsc23)ccc1OCc1ccccc1 | 0.8 | 0.85 | 0.81
NC(=S)Cc1ccc2c(c1)OCO2 | -0.08 | -0.33 | -0.59
O=C(/C=C/C=C/c1ccccc1)NCCCCCN1CCC(c2c[nH]c3ccccc23)CC1 | 3.2 | 4.23 | 1.69
O=C(c1cc(C(=O)NC2CCCCC2)c(=O)n(C2CCCCC2)c1)c1cc(F)ccc1O | 2.83 | 1.22 | 1.41
Oc1ccccc1Nc1nc(NCc2ccco2)c2ccccc2n1 | 15.3 | 13.6 | 4.56
COc1cc2c(cc1OC)CN(CCc1ccc(NC(=O)c3cc4cc(Cl)ccc4[nH]3)cc1)CC2 | 8.2 | 0.43 | 1.46
CN(C)CCNCc1ccc(-c2ccc3c(Nc4ccc(F)cc4Cl)ccnc3c2)o1 | 4.19 | 6.24 | -0.47
O=C(O)c1ccc2c(c1)N(C(=O)CNCc1ccc(F)cc1)CC(=O)N2CCCc1ccccc1 | -4.22 | -1.82 | -2.25
CC(=O)Nc1ccc(C(=O)Nc2ccc(-c3cccc(-c4nc5cc(C(F)(F)F)ccc5[nH]4)c3)cc2)cn1 | -0.12 | 0.25 | -0.11
